From PubChem
A selection: hits, their analogues and other compounds. The true share with any hit is near 3.7%.
B2AR arrestin: beta2AR (human) beta-arrestin recruitment activity. P07550. beta-arrestin recruitment to beta2AR, cell-based reporter. hit rate 0.02% among 330,000. AID 492947. Potency, µM (doses to about 46.1 µM), inactives show at the top dose activation, hits mostly activators;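 further: potency means the concentration at half of the fitted maximal effect; 0% = DMSO controls and full agonism = EC100 isoproterenol or metaproterenol; nearly all actives have a fitted effect of over 65% in size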
RGS4 inh: blocks human RGS4-accelerated GTP hydrolysis | Transcreener GDP fluorescence polarization, RGS4-accelerated GTP hydrolysis | Potency, µM (titrated, usually from 114 µM), for the others: top-dose activity change, negative = inhibition, most hits filed as inhibitors | hit rate 0.039% among 390,000 | AID 504845; further: potency means the concentration at half of the fitted maximal effect; on the % scale 0 is the no-effect control and ±100 the full control effect; nearly all actives have a fitted effect of over 75% in size
Target sequence (P49798 whole entry, looked up): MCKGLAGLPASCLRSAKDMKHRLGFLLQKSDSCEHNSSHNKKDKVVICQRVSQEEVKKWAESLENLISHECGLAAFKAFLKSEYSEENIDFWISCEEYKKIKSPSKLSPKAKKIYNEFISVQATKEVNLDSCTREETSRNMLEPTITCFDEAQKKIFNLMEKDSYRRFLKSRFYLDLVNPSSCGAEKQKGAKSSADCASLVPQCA
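MLSMR compounds (23 nl, pin-transferred) preincubated 10 min at room temperature with a 500nM (2x) first reagent, then RGS4 at 900nM (2x) plus Transcreener GDP mix added; fluorescence polarization (620/688 nm) read before and after 90 min at 30 °C.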
DRD3 antagonist: blocks the human D3 dopamine receptor; hit rate 2.5% among 360,000; D3R cells, DiscoveRx beta-arrestin luminescence, antagonist mode; hits give low values; AID 652054; max response, negative = inhibition, %; in the data active means max response below about -50%; inconclusive means no clear call, values can overlap the other calls; further: on the % scale 0 is the no-effect control and ±100 the full control effect
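Cells expressing the human receptor were seeded at 1500 cells/well, incubated overnight at 37 degrees C in 5% CO2, then exposed to library compounds with dopamine controls for 90 minutes at 37 degrees C before luminescent detection.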
D3 ag: D3 dopamine receptor (human) agonism; D3R DiscoveRx beta-arrestin cells, luminescence, 90 min; max activation, %; hit rate 0.58% among 410,000; AID 652048; in the data active means max activation above about 30%; further: 0% is about no effect
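Agonist-mode cell screen: cells plated at 1500/well and incubated overnight at 37 °C, then exposed to library compounds for 90 min at 37 °C. Detection reagent was added for 30–60 min at room temperature, and luminescence was read.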
PTHR1 agonist: activates the human parathyroid hormone receptor PTHR1; Q03431; HEK293 GP2 PTHR1 cells, GloSensor cAMP luminescence, 1 h; Potency, µM (highest dose often 115 µM), without a hit: at the highest dose activation, actives largely listed as activators; hit rate 0.075% among 410,000; AID 743266; further: potency means the concentration at half of the fitted maximal effect; nearly all actives have a fitted effect of over 55% in size
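HEK-293-derived GP2 cells expressing PTHR1 and a GloSensor cAMP reporter, 3,000/well, plated overnight, given luciferin plus IBMX (each 0.5 mM as added) for 1 h at 37 °C, then compound for 1 h at 37 °C. Luminescence was read after 15 min at room temperature.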
BRCA1 expr up: BRCA1 expression activation; hit rate 1.1% among 380,000; MCF7-BRCA1-FFLuc reporter, luminescence, 48 h; response scale: scaled: vehicle 0%, 10 µM genistein 100%; Potency, µM (titrated, usually from 46.1 µM), for the others: top-dose activation, hits mostly activators; AID 624202; further: potency means the concentration at half of the fitted maximal effect; nearly all actives have a fitted effect of over 80% in size
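Using MCF7 cells harboring a BRCA1 firefly luciferase reporter, plated 2 h before compound pinning, the screen measured luminescence after 48 h incubation. Responses were normalized to DMSO and 10 microM genistein, then fitted for concentration-effect.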
* hit, by the source's call; i = inactive; ? = inconclusive; nt = no result shown; [ ] = remark or other dose. Unless noted, the call rests on the fitted dose curve; in most records, active means well fitted curve in the direction sought with a large enough effect; inconclusive means small, poorly fitted or top-dose-only effect, or another doubt; inactive means no such curve, though single readings can be large; an effect the other way counts as inactive or inconclusive.

SMILES	B2AR arrestin	RGS4 inh	DRD3 antagonist	D3 ag	PTHR1 agonist	BRCA1 expr up
Cc1ccc(-n2cc(CNCCCn3cccn3)c(-c3cccc(C)c3)n2)cc1	-1%	0%	-73*	-20	26%	-61%
O=C(O)C1(C(=O)O)CCCC1	nt	1%	3	6	i	-2%
CN(CCO)c1cc(Sc2nc3ccccc3s2)c2nonc2c1[N+](=O)[O-]	3%	?	-84*	-37	i	-98%
O=C1C=C(c2ccc(OC(F)(F)F)cc2)C[C@@H](c2ccc(F)cc2)C1	-1%	7%	0	14	-6%	0%
O=c1c2ccccc2sn1-c1cccc(Cl)c1	nt	nt	?	-6	-51%	51%
COc1ccc([N+](=O)[O-])cc1NC(=O)C(C)N(C)Cc1ccc(Br)cc1 (stereo unspecified)	0%	-11%	-64*	-24	-29%	-35%
CC(=O)OCCN(C)c1cc(SC(C)C)c2nonc2c1[N+](=O)[O-]	-1%	-29%	-2	2	i	-2%
Cc1ccccc1CNC(=O)Cc1ccccc1[N+](=O)[O-]	-1%	20%	29	-2	-29%	14µM*
CCN1C(=O)C(=Cc2cccc(OC)c2Oc2ccc([N+](=O)[O-])cc2[N+](=O)[O-])SC1=S	0%	-34%	-70*	-27	-20%	-90%
COc1ccc(-c2nc(CSc3nnc(C)n4c3cc3occc34)c(C)o2)cc1OC	nt	-10%	nt	4	i	nt
Brc1ccc(CNCCCSc2ncccn2)cc1	-2%	-16%	-77*	-18	?	0%
CS(=O)(=O)c1ccc([C@@H](O)[C@@H](CF)NC(=O)C(Cl)Cl)cc1	0%	-3%	11	17	-16%	1%
Cc1nnc(NC(=O)c2nc(S(=O)(=O)Cc3ccccc3C)ncc2Cl)s1	-1%	?	-50*	-10	-37%	-38%
CC(=O)Nc1ccc(NC(=O)c2ccccc2Br)cc1	nt	nt	-22	-3	i	12%
COc1ccc(C(=O)c2ccsc2N)cc1	9%	-5%	12	0	-10%	11µM*
CCCCc1c(CCC)c(=N)c2ccccc2n1C	0%	-23%	-73*	0	-90%	-86%
Cc1cc([N+](=O)[O-])ccc1NC(=S)NC(=O)Cc1ccccc1	0%	-2%[11.4 µM]	-61*	-18	i	0%
Cc1ccsc1C(=O)N1CCC1(C)C(=O)NCC(C)(C)C (stereo unspecified)	nt	nt	0	-7	i	5%
COc1ccc(C(=O)Nc2ccc(Nc3ccccc3)cc2)cc1[N+](=O)[O-]	0%	-12%	-14	-3	-47%	-40%
O=C(CCCN1C(=O)c2ccccc2C1=O)NCCc1ccc(OC(F)F)cc1	0%	-24%	-4	10	-16%	19%
O=C(Nc1ccc(NC(=O)c2ccc(Cl)c(S(=O)(=O)N3CCOCC3)c2)cc1)c1ccccc1	0%	-9%	-5	4	i	15%
COc1ccc(CNC(=O)CCCCCn2c(=O)[nH]c3ccccc3c2=O)cc1	nt	-8%	nt	-13	-29%	nt
Cc1cccn2c(=O)c3cc(C(=O)N(Cc4ccccc4)C(C)C)sc3nc12	nt	2%	nt	-2	-41%	nt
COc1ccccc1N1CCN(CC(O)COc2ccc(Cl)c(C)c2)CC1 (stereo unspecified)	nt	5%	nt	-23	i	nt
Cc1ccc(C)c(N2CCN(CC3CCCCC3)CC2)c1	0%	17%	-57*	-14	-35%	-12%
COc1ccc(-c2nc(NC(C)=O)sc2-c2ccc(OC)cc2)cc1	0%	3%	-24	0	-8%	-84%
Cc1ccc(C(=O)COC(=O)c2ccncc2)cc1[N+](=O)[O-]	-1%	-13%	-92*	-6	i	-21%
CC(C)(C)c1ccc(NS(=O)(=O)c2ccc(N)cc2)cc1	0%	-7%[56.9 µM]	4	-6	i	-7%
c1ccc(COc2ccc(OCCCCN3CCCCC3)cc2)cc1	-1%	-9%	-72*	-17	-2%[57.5 µM]	67%
